In PubChem BioAssay AID1628 (Sanford-Burnham Center for Chemical Genomics, 2009):
Screen size: about 190,000 compounds; about 930 (0.49%) were called active.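 Rule for the calls: active = z-score of insulin promoter reporter brightness in nuclei below -3 at 5 µM, with at least 500 cells counted; inconclusive = wells with under 500 cells, flagged as toxic or sparse; inactive = the rest.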 The list shows a part of the results. Measured potencies and affinities stand elsewhere.

Experiment: decrease of insulin promoter-GFP reporter – imaging, high-content screening, mouse beta cells (AID 1628)
Settings: MIN6 insulin promoter GFP reporter, at 5 µM, stronger effect = lower value

z-score, active:
Cc1ccc(S(=O)(=O)c2nc(-c3cccs3)oc2NCCCN(C)C)cc1 -5.47, CN(C)S(=O)(=O)c1cc(C(=O)NCC2CCCO2)c(Cl)cc1Cl (stereo not drawn) -4.71, Cc1cc(C)c2nc(NNC(=O)c3ccc(S(=O)(=O)N4CCc5ccccc5C4)cc3)sc2c1 -5.92, CC(=O)Nc1ccc(Nc2c3ccccc3nc3ccccc23)cc1 -3.01, CCOC(=O)c1cc(C#N)c(SCC(=O)c2cc(C#N)c(SC)nc2C)nc1C -4.9, CCOc1ccc2[nH]c(=O)c(CN(Cc3cccs3)C(CC)c3nnnn3C(C)(C)CC)cc2c1 (stereo not drawn) -3.01, COc1ccc(NC(=O)C(=O)NCc2ccncc2)c(OC)c1 -4.99, CCCCC(=O)NC(c1cccs1)c1cc(Cl)c2cccnc2c1O (stereo not drawn) -5.86, COc1ccc(C2=Nn3c(nnc3-c3ccccc3OC)SC2)cc1OC -3.31, COc1cc(C(=O)Oc2ccccc2/C=N/NC(=O)c2ccc(C)c(Cl)c2)cc(OC)c1OC -5.2, CCc1c(C)nc2ncnn2c1N1CCC(C(=O)Nc2ccc(C)cc2)CC1 -5.25, COc1cccc(-c2nc(N3CCCCC3C)c3ccccc3n2)c1O (stereo not drawn) -3.15, Cc1ccc(S(=O)(=O)NCc2ccncc2)c(C)c1C -6.46, Cc1ccc(OCC2Cn3c(nc4c3c(=O)n(C)c(=O)n4C)O2)cc1 (stereo not drawn) -6.54, O=C(Cn1nnc(-c2ccc(S(=O)(=O)N3CCCC3)cc2)n1)Nc1ccccc1-n1cccc1 -4, Cc1nccn1CCc1n[nH]c(=S)n1Cc1ccccc1 -4.01, CC(C)Cn1c(N)c(C(=O)COC(=O)c2ccc3c(c2)OCCO3)c(=O)n(C)c1=O -4.98, Cc1ccc(OCCn2nc3ccccc3n2)c(C)c1 -6.61, Cc1c(NC(=O)CN2CCN(c3ccc([N+](=O)[O-])cc3)CC2)c(=O)n(-c2ccccc2)n1C -3.45, CCN(C#N)c1nc(NC(C)C)nc(NC(C)C)n1 -6.16, NC(=S)n1[nH]c(-c2ccc([N+](=O)[O-])cc2)c(N=Nc2ccc(Cl)cc2)c1=O -5.03, Cc1nc(CN(C)C(=O)c2cc(COc3ccc4ncccc4c3)on2)cs1 -5.59, CCN(C(=S)NCCOC)c1cccc2ccccc12 -3.13, CCOC(=O)C1C(=O)C=C(c2cccc(NS(C)(=O)=O)c2)CC1c1ccco1 (stereo not drawn) -3.47, Cc1cccc(N2CCN(C(c3ccccc3)c3nnnn3CC3CCCO3)CC2)c1C (stereo not drawn) -3.05, CSc1nc2ccc(S(N)(=O)=O)cc2s1 -4.36, Cc1ccc(S(=O)(=O)NC(N)=NCCc2ccc(Cl)cc2)cc1 -4.29, Cc1nnc(SCC(=O)c2cc(C)n(-c3ccc4c(c3)OCO4)c2C)s1 -4.16, CCOc1ccc(C2=C(C=Nc3c(C)n(C)n(-c4ccccc4)c3=O)C(c3ccc(F)cc3)c3ccccc3O2)cc1 (stereo not drawn) -4.16, CCOC(=O)c1c2c3c(c(Cl)ccc3[nH]c1=O)C(=O)c1ccccc1-2 -3.28, CN1/C(=C\C(=O)C[n+]2ccc3ccccc3c2)C(C)(C)c2ccccc21 -4.73, CCn1c(SCC(=O)Nc2cc(C)on2)nc2c(c1=O)SC(C)C2 (stereo not drawn) -3.41, COc1ccc(-c2cnn3c4c(c(C)nc23)CCN4C2CCCC2)cc1OC -4.71

z-score, inactive:
CCN(CC)c1ccc2cc(S(=O)(=O)c3ccc(Cl)cc3)c(=O)oc2c1 6.96, Nc1c(C(=O)Nc2nc3ccccc3s2)sc2nc(-c3cccs3)ccc12 5.64, O=C(O)c1ccccc1N/N=C/c1c(Sc2nnnn2-c2ccccc2)nc2ccccn2c1=O 9.93, COC(=O)C1=C(N)n2c(s/c(=C\c3cccnc3)c2=O)=C(C(=O)OC)C1c1cccnc1 (stereo not drawn) 3.21, CCN1C(=O)/C(=C/c2ccc(N3CCCC3)cc2)NC1=S 15.8, C=CCn1c(/N=C/c2ccc3c(c2)OCO3)nc2ccccc21 0.8, COc1ccc(Cc2nnc(NC(=O)Cc3cccs3)s2)cc1 3.48, CCOc1cc(C(=O)OCC(=O)NC(C)c2ccccc2)ccc1OCC(=O)N1CCOCC1 (stereo not drawn) 2.57, COc1ccc(Cl)cc1NC(=O)CN(C)C(=O)COc1ccccc1F 4.38, COc1ccc(NC(=S)N(CCCN2CCC(C)CC2)Cc2cccs2)cc1 1.67, Cc1ccc(NS(=O)(=O)c2cc([N+](=O)[O-])ccc2N/N=C/c2sc(N3CCOCC3)nc2-c2ccccc2)c(C)c1 11, CCCSc1nc2sc3c(c2c(=O)[nH]1)CCN(Cc1ccccc1)C3 7.3, CN1/C(=C\C=C(/C#N)C(=O)Nc2ccc(Cl)cc2)C(C)(C)c2ccccc21 8.8, N#C/C(=C/c1ccc(O)c([N+](=O)[O-])c1)C(=O)Nc1ccccc1 1.31, Cc1cc(C)nc(N(C#N)CC(=O)N2CCC(C(N)=O)CC2)n1 1.53, COc1ccc(C)cc1NC(=O)c1nnn(Cc2cccc(C(F)(F)F)c2)c1N 3.48, COc1cc(C(C(=O)NC(C)(C)C)N(Cc2ccccc2)C(=O)c2cnccn2)cc(OC)c1OC (stereo not drawn) -0.06, CCn1nnc2sc3c(c2c1=O)CCC(C)C3 (stereo not drawn) 3.59, CC1CN(S(=O)(=O)c2ccc(C(=O)Nc3sc4c(c3C(N)=O)CCN(C)C4)cc2)CC(C)O1 (stereo not drawn) 11, CC(C)(C)S(=O)(=O)c1ccccc1C(=O)O -1.55, CCOC(=O)/C(=C\C=C1/Sc2cc(OCC)c(OCC)cc2N1CC)C(C)=O 16.7, CC(=O)CCc1c(C)c2cccc(C)c2[nH]c1=O -0.43, Cc1ccc(-c2ccc(/C=C(\C#N)C(=O)Nc3cc(C)nn3-c3ccccc3)o2)cc1 3.08, CC(=O)C1=C(C)Nc2ncnn2C1c1ccc(Cl)cc1Cl (stereo not drawn) 3.45, CCN(CC)c1ccc(/C=C2/SC(=O)N(C(C)C)C2=O)o1 17.3, COc1cccc(NC2C=CS(=O)(=O)C2)c1 (stereo not drawn) 1.43, COc1ccc(C2/C=C\CN(S(=O)(=O)c3cccc4cccnc34)CC(=O)N2Cc2ccc(F)cc2)cc1 (stereo not drawn) 7.49, O=C(NCCc1ccc(Cl)cc1)c1cccs1 1.56, COc1cccc(C(=O)Nc2ccccc2C(=O)N2CCCC2)c1 3.3, COc1ccc(OCC(=O)Nc2ccc(S(=O)(=O)Nc3cc(C)nc(C)n3)cc2)cc1 3.12, O=C(NCCN1CCCC1)C1(S(=O)(=O)c2ccc(Cl)cc2)CC1 3.06, O=c1c2ccccc2nc(-c2ccco2)n1/N=C/c1ccco1 2.3, O=C(O)c1ccc(N2C(=O)Nc3ccccc3N2O)cc1 2.34, CCOC(=O)N1CCC(NC(=O)c2cc(C(=O)Nc3ccc(OC)c(OC)c3)ccc2CO)CC1 3.42, Nc1cc(S(=O)(=O)Nc2ccccc2Cl)ccc1N1CCOCC1 2.18, COc1ccc(-c2cc(C(F)(F)F)nc(SCC(=O)NCCN3CCOCC3)n2)cc1OC 0.28, COc1cc(OC)c(OC)cc1/C=C1\Oc2cc(OS(C)(=O)=O)ccc2C1=O 5.02, COc1cc2c(cc1NC(=O)CN1CCN(S(=O)(=O)c3ccccc3F)CC1)oc1ccccc12 3.63, COC(=O)[C@@H](NC(=O)Nc1cccc(OC)c1)C(C)C 3.01, CCC1COC(c2cccn2Cc2ccc(Cl)cc2)=N1 (stereo not drawn) 2.5, CC(=O)N1CCN(Cc2nc3cc(NC(=O)c4ccccc4)ccc3n2C)CC1 3.37, N#C/C(=C/c1ccc(-c2cc(C(=O)O)cc(C(=O)O)c2)o1)c1nc2ccccc2s1 3.02, Cc1cccc(N=Cc2[nH]c3ccc(Br)c(Cl)c3c2O)c1 16.6, Cc1ccc(C(=O)NN2C(=O)/C(=C/c3cn(C)c4ccccc34)SC2=S)cc1 4.98, CCOc1cc(N(CC)CC)ccc1/C=C(/C#N)c1nc2ccccc2[nH]1 8.11, COc1ccc(-n2nc([N+](=O)[O-])c(=NCc3ccco3)n2O)cc1 4.25, O=[N+]([O-])c1ccc(/C=C/C2=NN(c3ccccc3)C(c3ccco3)C2)o1 (stereo not drawn) 12.4, Cc1csc(NC(=O)CN(C)S(=O)(=O)c2cccc3cccnc23)n1 3.05, CC(C)(C)c1cc(C(=O)NCc2cccnc2)ccn1 4.34, CN(C)c1ccc(/C=C/C(=O)c2c(O)c3ccccc3oc2=O)cc1 8.78, Cc1cc(N2CCOCC2)nc2ccc(NC(=S)N3CCCCC3C)cc12 (stereo not drawn) 1.7, CCN(CC)c1ccc2cc(C#N)c(=O)oc2c1 4.24, CCCCCCN1C=CC(=C/C=C(\C#N)C(=O)OCC)C=C1 16.6, COCCNC(=O)Cc1ccc(F)cc1 3.03, COc1ccc2c(C(=O)CN(C)C3CCCCC3)c[nH]c2c1 4.45, Oc1c(/C=C/C=C/C=Nc2ccccc2)sc(=S)n1Cc1ccccc1 3.27, Fc1ccc(C2CC(c3ccco3)=NN2c2ccccc2)cc1 (stereo not drawn) 3.51, Cc1cc(/C=C2\SC(=S)NC2=O)c(C)n1C1CC1 3.04, Cn1c(SCC(=O)NC2CCCCCC2)nnc1-c1cccs1 2.42, C=C(C)Cn1c(CCCNC(=O)CC)nc2ccccc21 0.76
